We go through 26 molecules from PubChem BioAssay (EPA / NIEHS).

Assay [1] is described as follows: CLD_ACTIN_24hr: CellzDirect (CLD) Gene Expression Assay for Baseline Control (Actin) at 24 hours (AID 2283670). An outline of the steps:
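Primary human hepatocytes dosed over multiple concentrations with 0.2% DMSO vehicle; actin mRNA measured at 24 h by qNPA chemiluminescence. Background control endpoint, fitted as gain of signal versus DMSO.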

Read-out in assay [2]: Cytochrome P450 2B6 (Homo sapiens) (UniProt P20813)
Description: CLD_CYP2B6_6hr: CellzDirect (CLD) Gene Expression Assay for xenobiotic metabolism (CYP2B6) at 6 hours (AID 2283677).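 Further: actives raise CYP2B6 transcript above DMSO baseline so AC50 marks an inducer.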 An outline of the steps:
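Primary human hepatocytes dosed with chemicals at multiple concentrations, vehicle 0.2% DMSO; CYP2B6 mRNA induction measured 6 h after dosing by quantitative nuclease protection assay with chemiluminescence, gain of signal fitted relative to DMSO.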

Assay [3] is described as follows: CCTE_Padilla_ZF_144hpf_TERATOSCORE: (Legacy) CCTE's 144 Hour Post-fertilization zebrafish Assay Teratoscore, Padilla Lab (AID 2283679; active means hit-call score of the fitted dose curve at least 0.9, where 1 is the maximum; inactive means score below 0.9;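 on AC50: zebrafish embryos with chorions exposed by immersion from 6-8 hpf to 5 dpf with daily renewal; teratogenicity score from eye scoring of death hatching and malformations at 144 hpf; higher score means more developmental defects relative to DMSO baseline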). The gist of the method: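 Larvae scored by eye at 144 hpf for death, hatching and malformations after a day in clean Hanks'. Before that, daily-renewed exposure at 80 uM (0.4% DMSO, 26C) from roughly 6-8 hpf through 5 dpf, 4 embryos per chemical.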

Read-out in assay [4]: Glyceraldehyde-3-phosphate dehydrogenase (Homo sapiens) (UniProt P04406)
Briefly: CLD_GAPDH_6hr: CellzDirect (CLD) Gene Expression Assay for Baseline Control (Glyceraldehyde 3-phosphate dehydrogenase) at 6 hours (AID 2283681). The gist of the method:
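Primary human hepatocytes from two donor preparations, dosed at multiple concentrations with 0.2% DMSO vehicle; GAPDH mRNA measured 6 h after dosing by chemiluminescent quantitative nuclease protection assay (qNPA) on denatured lysates. Serves as background control; cytotoxicity annotated by morphology.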

Read-out in assay [5]: HMG-CoA synthase (HMGCS2), HMGCS2 (gene 3158)
Briefly: CLD_HMGCS2_6hr: CellzDirect (CLD) Gene Expression Assay for HMG-CoA synthase (HMGCS2) at 6 hours (AID 2283682).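 Further: actives raise HMGCS2 transcript above the 0.2% DMSO vehicle baseline.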 The gist of the method: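 Primary human hepatocytes dosed daily with fresh chemical, 0.2% DMSO vehicle; HMGCS2 mRNA measured at 6 h by qNPA chemiluminescence. Gain of signal fitted against DMSO; cytotoxicity flagged from phase-contrast morphology.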

Read-out in assay [6]: ABC Transporter (ABCB1), ABCB1 (gene 5243)
Description: CLD_ABCB1_24hr: CellzDirect (CLD) Gene Expression Assay for ABC Transporter (ABCB1) at 24 hours (AID 2283684).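 On AC50: potency for increase in ABCB1 mRNA relative to DMSO vehicle.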 The gist of the method:
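Primary human hepatocytes, two donor preparations, dosed daily with fresh solutions; vehicle 0.2% DMSO; harvested at 24 h. ABCB1 mRNA measured by quantitative nuclease protection assay (chemiluminescence); morphology-based cytotoxicity annotated.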

Read-out in assay [7]: Cytochrome P450 2B6 (Homo sapiens) (UniProt P20813)
Description: CLD_CYP2B6_24hr: CellzDirect (CLD) Gene Expression Assay for xenobiotic metabolism (CYP2B6) at 24 hours (AID 2283686). The gist of the method: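 Primary human hepatocytes dosed daily for two days with fresh solutions, harvested at 24 hours; mRNA induction quantified by qNPA chemiluminescence, gain of signal vs 0.2% DMSO vehicle. Cytotoxicity annotated from phase-contrast morphology.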

Read-out in assay [8]: glucuronosyltransferase (UGT1A1), UGT1A1 (gene 54658)
Description: CLD_UGT1A1_6hr: CellzDirect (CLD) Gene Expression Assay for glucuronosyltransferase (UGT1A1) at 6 hours (AID 2283672). An outline of the steps:
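Primary human hepatocytes from two donor preparations, dosed with fresh solutions in 0.2% DMSO, harvested at 6 h. UGT1A1 mRNA measured by qNPA chemiluminescence; induction fitted upward versus DMSO.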

Read-out in assay [9]: ABC Transporter (ABCB11), ABCB11 (gene 8647)
Briefly: CLD_ABCB11_24hr: CellzDirect (CLD) Gene Expression Assay for ABC Transporter (ABCB11) at 24 hours (AID 2283674; active means hit-call score of the fitted dose curve at least 0.9, where 1 is the maximum; inactive means score below 0.9). The gist of the method: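 Primary human hepatocytes were dosed daily for two days, with 0.2% DMSO vehicle. ABCB11 mRNA induction was measured at 24 hours by quantitative nuclease protection assay with chemiluminescence. Gain of signal was fitted relative to DMSO.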

Read-out in assay [10]: Cytochrome P450 (CYP24A1_1), CYP24A1 (gene 1591)
Description: LTEA_HepaRG_CYP24A1_1: Life Technologies and Expression Analysis (LTEA) Assay for Cytochrome P450 (CYP24A1_1) using HepaRG (AID 2283671; active means hit-call score of the fitted dose curve at least 0.9, where 1 is the maximum; inactive means score below 0.9). As to conditions: mRNA level, 48 h; actives raise or lower the signal. The gist of the method:
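HepaRG, 48 h exposure, 8-pt half-log series from 100 uM in 0.5% DMSO, duplicates. Readout: TaqMan qRT-PCR of CYP24A1 mRNA, housekeeping-normalized (ACTB/GAPDH/POLR2A). Bidirectional curve fit vs DMSO baseline.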

“And” between values parts separate entries of the source, which are not always exact repeats. Equal values may be shown once. Results filed as inconclusive are left out. Some compounds were tested as several samples or in several runs, with calls that do not always agree. The source made the active and inactive calls. How the source made its calls, unless noted: active means hit-call score of the fitted dose curve at least 0.9, where 1 is the maximum; inconclusive means response in the unintended direction; inactive means score below 0.9.

In general, AC50 refers to the concentration at which the activity in the assay is half-maximal.

Glyceraldehyde-3-phosphate dehydrogenase (Homo sapiens), sequence (P04406 whole entry, looked up): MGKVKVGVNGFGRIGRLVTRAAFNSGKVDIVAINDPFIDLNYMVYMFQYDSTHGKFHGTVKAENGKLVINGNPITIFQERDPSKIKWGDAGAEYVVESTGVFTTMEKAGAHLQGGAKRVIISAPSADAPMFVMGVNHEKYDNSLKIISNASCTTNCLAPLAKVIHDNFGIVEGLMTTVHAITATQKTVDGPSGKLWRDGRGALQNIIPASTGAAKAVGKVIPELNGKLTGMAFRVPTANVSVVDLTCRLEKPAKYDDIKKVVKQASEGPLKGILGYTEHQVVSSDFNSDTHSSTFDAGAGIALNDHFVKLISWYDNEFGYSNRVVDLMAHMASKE

`CCOC(=O)COc1cc(-n2ncc(C(F)(F)F)c(C)c2=O)c(F)cc1Cl`: the molecule was classed as inactive in [1], in assay [4], in assay [5] and in assay [6]. The AC50 in assay [2] was 2.49 µM (active); in [3], 0.458 µM (active); in assay [7], 6.56 µM (active).

With `CCOC(=O)NCCOc1ccc(Oc2ccccc2)cc1`, the result in [1] and in [6] was inactive. Also, the AC50 in [2] was 3.97 µM (active); in assay [3] it was 15.4 µM (active); in assay [7], 12.1 µM (active).

Regarding `c1ccc(Nc2ccccc2)cc1`, the molecule was classed as inactive in assay [1], in [8], in [9] and in [5]. Besides, the values for the AC50 in assay [2], in assay [3] and in [7] were 9.66 µM (active), 64 µM (active) and 6.82 µM (active), respectively.

Take `CCOC(=O)C(C)Oc1ccc(Oc2nc3ccc(Cl)cc3o2)cc1` (stereo not given): the call in assay [1], in assay [2], in [4], in assay [5] and in [6] was inactive. In assay [3], the AC50 was 2.06 µM (active).

Consider `Oc1ccc(C(c2ccc(O)cc2)C(Cl)(Cl)Cl)cc1`, for which the molecule was called inactive in assay [1], in assay [9], in assay [2], in [5], in assay [6] and in [7]. Also, in assay [3], the AC50 is 17.1 µM (active).

In the case of `N#CSCSc1nc2ccccc2s1`, the outcome in assay [1], in [10], in assay [9], in assay [6] and in [7] was inactive. The concentration at half-maximal activity (AC50) was 0.651 µM (active) in assay [3] and 7.13 µM (active) in assay [5].

Turning to `O=C(O)c1ccccc1`, the molecule was classed as inactive in [10].

In the case of `CC(C)(C)[C@@H](O)[C@@H](Cc1ccc(Cl)cc1)n1cncn1`, the molecule was called inactive in assay [1] and in assay [4]. For the same molecule, the AC50 was 1.73 µM (active) in [2]; 46.7 µM (active) in assay [3]; 1.9 µM (active) in [5]; 9.46 µM (active) in assay [6]; 2 µM (active) in assay [7].

Turning to `CCCCCOC(=O)COc1cc(N2C(=O)C3=C(CCCC3)C2=O)c(F)cc1Cl`, the result in assay [1], in assay [4], in [6] and in [7] was inactive. Besides, the half-maximal activity concentration (AC50) in [2] was 20 µM (active); in assay [3] it was 3.14 µM (active).

Regarding `O=C(O)C1(C(=O)Nc2ccc(Cl)cc2Cl)CC1`, the call in [1], in [4], in assay [5] and in assay [7] was inactive. In assay [3], the concentration at half-maximal activity (AC50) is 22.7 µM (active).

In the case of `CCC(C)OC(=O)N1CCCCC1CCO` (stereo not given), the molecule was called inactive in assay [1], in assay [9], in assay [2], in [3], in [4] and in assay [5]. The outcome in assay [6] and in assay [7] was inactive.

As to `CCCCOC(=O)[C@@H](C)Oc1ccc(Oc2ccc(C(F)(F)F)cn2)cc1`, the molecule was called inactive in assay [1], in assay [2], in assay [5], in [6] and in assay [7]. For the same molecule, the AC50 in [3] was 5.45 µM (active).

Turning to `COCCO`, the call in assay [10], in assay [9], in assay [3], in [4] and in [6] was inactive.

Regarding `COc1nc(C)nc(NC(=O)NS(=O)(=O)c2ccccc2OCCCl)n1`, the outcome in assay [1], in assay [2], in assay [3], in assay [4], in assay [6] and in assay [7] was inactive.

`CC1(C)C(C=C(Cl)Cl)C1C(=O)OCc1cccc(Oc2ccccc2)c1` (stereo not given): the molecule was classed as inactive in assay [1], in assay [8], in assay [4], in assay [5] and in assay [6]. Besides, the AC50 in [2] was 0.083 µM (active); in [3], 3.31 µM (active); in assay [7] it was 7.12 µM (active).

For `CN(C)C(=O)Nc1ccc(Cl)c(Cl)c1`, the result in assay [10], in assay [3] and in assay [5] was inactive. For the same molecule, the AC50 is 4.6 µM (active) in [2] and 2.49 µM (active) in assay [7].

`CCCCOC(=O)C(C)Oc1ccc(Oc2ccc(C(F)(F)F)cn2)cc1` (stereo not given): the call in assay [1], in assay [2], in assay [4], in assay [5] and in assay [7] was inactive. The AC50 in [3] was 16.1 µM (active).

On to `CC(C)(c1ccc(O)cc1)c1ccc(O)cc1`, for which the molecule was classed as inactive in assay [1], in assay [9], in assay [4], in assay [5], in assay [6] and in assay [7]. For the same molecule, the AC50 in assay [2] was 14.2 µM (active); in assay [3], 57 µM (active) and 66.2 µM (active).

For `C=CCOC(Cn1ccnc1)c1ccc(Cl)cc1Cl` (stereo not given), the result in assay [1], in [4], in assay [5] and in assay [6] was inactive. Besides, the figures for the AC50 in [2], in assay [3] and in assay [7] were 0.0186 µM (active), 2.91 µM (active) and 0.135 µM (active), respectively.

Turning to `COC(=O)c1ccc(CNS(C)(=O)=O)cc1S(=O)(=O)NC(=O)Nc1nc(OC)cc(OC)n1`, the result in assay [1], in assay [9], in assay [2], in [3], in [4] and in assay [6] was inactive. The molecule was called inactive in assay [7].

For `CCCN(CCC)C(=O)SCC`, the result in assay [1], in [9], in assay [2], in [3], in assay [4] and in [6] was inactive. Further, the outcome in assay [7] was inactive. Further, the results for the AC50 in assay [2] and in assay [7] were 0.165 µM (active) and 0.0274 µM (active), respectively.

Consider `COC(=O)c1ccc(I)cc1S(=O)(=O)NC(=O)Nc1nc(C)nc(OC)n1`, for which the outcome in assay [1], in assay [9], in assay [3], in assay [4], in assay [5] and in assay [7] was inactive. Also, the half-maximal activity concentration (AC50) in assay [2] is 0.397 µM (active); in assay [6], 20 µM (active).

On to `S=C(S)NCCNC(=S)S.[Mn+2].[S-]C([S-])=NCCN=C([S-])[S-].[Zn+2]`, for which the molecule was called inactive in assay [1], in assay [10] and in [3]. The AC50 was 2.55 µM (active) in [2], 29.3 µM (active) in assay [3] and 1.5 µM (active) in assay [6].

`COc1c(Cl)ccc(Cl)c1C(=O)O`: the molecule was called inactive in [1], in assay [3], in assay [4], in assay [5] and in assay [6].

`COC(=O)c1ccccc1S(=O)(=O)NC(=O)Nc1nc(OC(F)F)cc(OC(F)F)n1`: the call in [1], in assay [2], in assay [4], in assay [6] and in assay [7] was inactive. In assay [3], the AC50 was 3.02 µM (active).

On to `COC(=O)c1c(Cl)nn(C)c1S(=O)(=O)NC(=O)Nc1nc(OC)cc(OC)n1`, for which the molecule was classed as inactive in assay [1], in assay [2], in assay [4], in [5], in assay [6] and in assay [7]. Also, in assay [3], the AC50 was 58.9 µM (active).
